Test results published in PubChem BioAssay (NCI).
This is part of a sample that, as a whole, favours compounds with a hit. Of some 83,000 tested, about 20% had one in any assay.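 Plates (96-well) were seeded with cells, treated with compound at one concentration, and incubated for 48 hours before percent growth was determined.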 Unmarked numbers belong to inactive results. Activity calls are given as the source filed them.

test system: HT29 colon; assay: NCI-60 one-dose screen, 48 h (100 = growth as untreated, 0 = no growth, -100 = all killed); settings: 10 µM unless noted
Procedure: Growth inhibition of the HT29 human tumor cell line is measured as a screen for anti-cancer activity. Cells are grown in 96 well plates and exposed to the test compound for 48 hours. Compounds are tested at a single concentration, which is 10^-5 M for most compounds. The reported endpoint is percent growth (GI% or GIPRCNT), where numbers from 0 - 100% represent growth inhibition, and numbers from -100% - 0 represent cell death. For example, a value of 40 represents 60% growth inhibition. A value of 0 means no net growth occurred over the course of the experiment. A value of -40 indicates 40% of cells at the beginning of the experiment died by the end of the experiment. A value of -100 means all cells are dead at the end of the experiment.
NCI-60 Human Tumor Cell Lines Screen was performed using the standard one-dose NCI protocol, which is described in more detail at https://dtp.cancer.gov/discovery_development/nci-60/default.htm.
Compounds with GIPRCNT values below 10 were considered active. Activity score was based on GIPRCNT using the following formula: […]
Score is 0 for GIPRCNT values of 100 or above, 50 for GIPRCNT values of 0, and 100 for GIPRCNT values of -100.

| Structure (SMILES) | growth |
| --- | --- |
| C=C1C(=O)O[C@H]2[C@H]1CC/C(COC(=O)CCCC(=O)OC/C1=C/CC[C@@]3(C)O[C@H]3[C@H]3OC(=O)C(=C)[C@@H]3CC1)=C\CC[C@@]1(C)O[C@@H]21 | -40% (active) |
| Cc1ccc2c(C3C(C#N)=C(N)Oc4cc5ccccc5cc43)cc(=O)oc2c1 (stereo not given) | 6.66% (active) |
| CCN(CC)c1ccc(C2CC(c3cc(OC)c(OC)c(OC)c3)=NN2)cc1 (stereo not given) | -3.21% (active) |
| Clc1ccc2c(c1)nnn1c3ncccc3c(Br)c21 | 93.8% |
| CN(C)CCNc1nc2ccccc2c2c(=O)c3ccccc3sc12 | -0.107% (active) |
| COc1ccc(-c2ccc(NC(=O)Nc3ccc(Cl)c(C(F)(F)F)c3)c(C)n2)cc1 | 46.4% |
| COc1ccc(/C=C/C(=O)/C=C(/C=C/c2ccc(OC)c(OC)c2OC)OB(F)F)c(OC)c1OC | 13.9% |
| COc1cc(NC(C)CCCN2C(=O)c3ccccc3C2=O)c2nccc(C)c2c1OC (stereo not given) | 107% |
| O=C(Nc1ccc(-n2cc(-c3ccncc3)c(-c3ccc(O)c(Cl)c3)n2)cc1)c1ccc(Cl)c(Cl)c1 | -10.4% (active) |
| CCn1cc(C(=O)O)c(=O)c2cc(F)c(N3CCN(CC(=O)Nc4ccc(C(C)=O)cc4)CC3)cc21 | 100% |
| Nc1ncnc2c1c(-c1ccc(Oc3ccccc3)cc1)nn2C[C@H]1SSC[C@H]1O | -59.1% (active) |
| Cc1cc(N2CCOCC2)nc(N(CCNc2ccnc3cc(Cl)ccc23)Cc2ccco2)n1 | 3.4% (active) |
| O=C(N/N=C/c1ccccc1O)c1ccccc1O | 72.9% |
| CCN(CC)C(=O)C1CCN(C(=O)c2ccccc2)CC1 | 104% |
| COc1ccc(Cl)cc1NC(=O)c1cc2c([nH]1)-c1nc(NC(=O)C(C)C)sc1CC2 | 87% |
| COC(=O)c1oc2c(C(C)=O)c(OCCN3CCCCC3)ccc2c1C | 133% |
| Clc1ccc(OCc2nc(-c3ccccc3)n[nH]2)c(Cl)c1 | 101% |
| O=c1c2ccccc2sc2c(NCCN3CCOCC3)nc3ccccc3c12 | 8.68% (active) |
| CC(=O)N1N=C(CCC(=O)c2nc3ccc([N+](=O)[O-])cc3[nH]2)OC1c1ccc(O)cc1 (stereo not given) | 76.5% |
| O=C1CCC(=O)N1C1CCCCC1 | 112% |

| Structure (SMILES) | growth |
| --- | --- |
| CCOc1ccc(Cc2nccc3cc(OCC)c(OCC)cc23)cc1OCC | 25.2% |
| c1nc(SC2=NCCN2)c2[nH]cnc2n1 | 35.3% |
| C=C1C(=O)O[C@H]2[C@H]1CC/C(COC(=O)OC/C1=C/CC[C@@]3(C)O[C@H]3[C@H]3OC(=O)[C@@H](CN(C)C)[C@@H]3CC1)=C\CC[C@@]1(C)O[C@@H]21 | -8% (active) |
| CC(C)C1(C(C)C)NC(=O)NC1=O | 103% |
| COCCNC(C(=O)c1ccccc1)c1ccccc1 (stereo not given) | 107% |
| NC(=O)C1=C[C@H]2[C@H]3C=C[C@@]2(O)C(=O)O[C@@H]3O1 | 47% |
| Cc1cn(-c2nc3c(c(NCc4ccccc4)n2)COCC3)c2cccc(C(N)=O)c12 | 63.4% [0.5 µM] |
| O=C(NCCNc1nccc(-c2c(-c3cccc(O)c3)nc3sccn23)n1)c1ccccc1 | 65.4% |
| O=C(Nc1ccccc1Cl)c1c[nH]c(=O)c(-c2ccc(N3CCCOC4(CC4)C3)cc2)c1 | 70.5% |
| COc1cccc(-c2nc3sccn3c2-c2ccnc(NCCNC(=O)Nc3cccc(C(F)(F)F)c3)n2)c1 | 44.1% |
| [2H]c1nc(Nc2ncc(F)c(-c3cc(F)c4nc(C)n(C(C)C)c4c3)n2)c([2H])c([2H])c1CN1CCN(CC)CC1 | 31.5% |
| CCC(C)Nc1ccc(N)cc1 (stereo not given) | 7.64% (active) |
| O=[N+]([O-])c1cccc2cc(S(=O)(=O)O)ccc12 | 87.5% |
| C=C1C(=O)O[C@H]2[C@H]1CC/C(COC(=O)c1ccc3ccccc3c1)=C\CC[C@@]1(C)O[C@@H]21 | -87.5% (active) |
| COc1cc(-c2nc3ccccc3s2)ccc1OCc1nc2n(n1)S(=O)(=O)c1ccccc1N2C | 100% |
| CCOc1ccccc1C(=O)N1CCN(c2cc(Cl)cc(Cl)c2)CC1 | -27.4% (active) |
| COc1ccccc1NC(=O)COc1ccc(/C=C2/Oc3cc4occc4c(OC)c3C2=O)cc1OC | 113% |
| CCCCC(=O)Nc1nc2ccc(SCCC)cc2s1 | 18% |
| CCCCCCCCCCCCCCCCCCNCc1ccc(Cl)cc1 | -94.7% (active) |
| O=C(C[n+]1cccc(Br)c1)c1ccc2c(c1)CCCC2 | 80.7% |
